Shiga inhibitor: blocks Shiga toxin action in Vero cells | inhibition, % at 38.7 µM | Vero cells, Shiga toxin protein synthesis inhibition reporter | 9.2% of 290,000 active; in the data active = inhibition mostly above about 28%, no sharp cut-off; inactive = mostly below about 43%; note: 0% is about no effect
LASV entry inh: inhibitors of Lassa virus binding or cell entry | 1.2% of 300,000 active | AID 540256 | Lassa virus pseudotype entry inhibition, cell reporter | Potency, µM (doses to about 37.9 µM), inactives show at the top dose activity change, negative = inhibition, most hits filed as inhibitors; calls by dose curve; tested in HEK293 cells; note: potency is the fitted concentration of half-maximal effect; % is set by controls: 0 for no effect and ±100 for the full control effect; nearly all actives have a fitted effect of over 50% in size
FMDV inh: antivirals against foot and mouth disease virus | FMDV antiviral cell-based qHTS | Potency, µM (top dose mostly 57.9 µM), for the others: top-dose activity change, negative = inhibition, actives largely listed as inhibitors | 1.2% of 410,000 active | AID 1159524; calls by dose curve; tested in HEK293T cells; note: read-out not given here; potency is the fitted concentration of half-maximal effect; % is set by controls: 0 for no effect and ±100 for the full control effect; nearly all actives have a fitted effect of over 45% in size
CHX counter: counter-screen for Shiga toxin inhibitors: cycloheximide protein synthesis inhibition | cell reporter, cycloheximide protein synthesis inhibition counterscreen | AID 2314 | 12% of 300,000 active | max response, %; in the data active = max response mostly above about 13%, no sharp cut-off; inactive = mostly below about 14%; note: read at 38.3 µM for the half of the compounds with a filed dose; 0% is about no effect
Marburg entry inh: inhibitors of Marburg virus binding or cell entry; Marburg virus pseudotyped entry inhibition, cell reporter; Potency, µM (doses to about 37.8 µM), for the others: at the highest dose activity change, negative = inhibition, usual class: inhibitors; 1.8% of 300,000 active; calls by dose curve; tested in HEK293 cells; note: potency is the fitted concentration of half-maximal effect; % is set by controls: 0 for no effect and ±100 for the full control effect
HCV inhibitor: HCV inhibition. Potency, µM (highest dose often 41.8 µM), for inactives: top-dose activity change, negative = inhibition, most hits filed as inhibitors. Huh7.5.1 HCVcc-Cre infection, luciferase reporter, 44 h. AID 651820. 3.4% of 340,000 active; active = well fitted inhibition curve with a large enough effect; inconclusive = small, poorly fitted or top-dose-only effect, or another doubt; inactive = no such curve, though single readings can be large or run the other way; note: potency is the fitted concentration of half-maximal effect; % is set by controls: 0 for no effect and ±100 for the full control effect
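Reporter virus HCVcc-Cre (~0.5 moi) infects cells exposed to compound; seeding density 1,000 cells/well with 4 h settling beforehand. Luminescence, 15 sec read, taken 44 h post-infection following a 15 min RT substrate incubation.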
The depositor's hits bear a star; u = inconclusive; x = no result shown; ! = a repeat was not active; [ ] = another dose, or the depositor's remark. A selection: hits, their analogues and other compounds. The true share with any hit is near 13%.

SMILES | Shiga inhibitor | LASV entry inh | FMDV inh | CHX counter | Marburg entry inh | HCV inhibitor
CCn1c(Cc2ccccc2)nnc1SCC(=O)Nc1cc(C)on1 | -10.0 | 16.2% | 7.6% | -2.5 | 14.9% | -5.3%
Oc1ccc(-c2cc(-c3ccc(O)cc3)nc(-c3ccccc3)n2)cc1 | -8.5 | -16.5%[46.1 µM] | -10.3% | -4.4 | u | u
Cc1ccc(C(=O)N/C(=C\c2ccccc2)C(=O)OCc2ccccc2)cc1 | 71.0* | -7.7% | 76.2% | 45.2* | -5.7% | -3.0%
Fc1ccccc1-n1cc(-c2ccccc2)[nH]c1=S | 36.4 | 6.2% | 23.5% | 29.4* | 4.1% | -1.3%
Cc1cc(C)cc(N(CC(=O)Nc2ccccc2-c2ccccc2)S(=O)(=O)c2ccccc2)c1 | -7.1 | 20.5% | 0.0% | 8.1 | 1.9% | 14.1%
Cc1cccn2c(=O)c3cc(C(=O)NC4CCCC4)n(C)c3nc12 | 1.9 | x | -12.0% | -1.1 | x | -27.8%
CC(C)C(=O)Nc1ccc(-c2nc3ncccc3o2)cc1 | 41.1* | x | -7.0% | 28.9* | x | -4.7%
Cc1c(Cl)ccc2sc(N3CCN(C(=O)c4ccco4)CC3)nc12 | x | 4.8%[46.1 µM] | 3.4% | x | x | x
COC(=O)c1[nH]c2c(c1C)C(=O)CCC2 | 22.5 | 3.2% | x | 11.2 | 2.4% | -19.9%
COc1ccc(S(=O)(=O)N(C)C[C@@H]2OCc3cnnn3CCCC(=O)N([C@H](C)CO)C[C@H]2C)cc1 | x | x | -13.0% | x | x | x
O=C(O/N=C\c1ccc(N2CCCCC2)c([N+](=O)[O-])c1)c1ccc(Cl)cc1Cl | -7.1 | 1.7% | -22.0% | -2.8 | -17.7% | -6.3%
O=C(COc1cccc2ccccc12)Nc1nc2ccccc2[nH]1 | -1.7 | 6.1% | 0.1% | 1.9 | 0.1% | 12.8%
O=C(Nc1ncc(Cc2ccccc2Cl)s1)C1CCCO1 (configuration not stated) | 48.8* | u | 48.3% | 54.4* | u | 2.1%
CCOc1ccccc1Nc1nc2ccccc2[nH]1 | 22.1 | 2.4% | 61.1% | 17.2* | -4.0% | u
CC(C)(C)OC(=O)N1CCC(CC2CC(c3ccccc3)=NO2)(C(=O)NCc2ccccc2)CC1 (configuration not stated) | x | x | -17.6% | x | x | 6.4%
CCn1ccc(C(=O)Nc2ccc(S(=O)(=O)Nc3ccccc3OC)cc2)n1 | 21.1 | -26.1% | u | 16.7 | -20.7% | u
CC(=O)N1CCN(c2nc(-c3cccs3)nc3ccccc23)CC1 | -8.4 | u | -12.8% | -3.0 | u | 11.2µM*
CCCCCC(=O)Nc1c(-c2ccc(OC)cc2)c(=O)c2ccccc2n1C | -9.0 | 8.3% | 0.8% | -3.4 | 6.2% | -6.1%
O=C(NCCN1C(=O)S/C(=C\c2ccc(OC(F)F)cc2)C1=O)C1=COCCO1 | x | u | -13.9% | x | u | 11.2µM*
CCc1nnc(NC(=O)c2cccc(C(=O)Nc3nnc(CC)s3)n2)s1 | -15.8 | u | u | -7.5 | u | 1.12µM*
CCOc1cc(C(=O)NC2=NCCS2)cc(OCC)c1OCC | 25.5 | x | 25.0% | 22.3 | x | -8.5%
CC(=O)c1ccc(N/C=C/C(=O)c2ccc(Br)cc2)cc1 | 21.9* | x | 54.5% | 11.1* | x | 9.7%
Cc1ccc(C(NC(=O)N2CCOCC2)=C(Cl)Cl)cc1F | 15.2 | -48.3% | x | 5.4 | u | 10µM*
COc1ccc(OC(C)C(=O)NCCC2=CCCCC2)cc1 (configuration not stated) | 22.3 | 23.3%[46.1 µM] | -2.0% | 9.9 | u | 3.4%
N#C/C(=C\c1cccs1)C(=O)Nc1ccccn1 | 40.5 | u | -16.0% | 36.1* | u | 2.1%
SMILES | Shiga inhibitor | LASV entry inh | FMDV inh | CHX counter | Marburg entry inh | HCV inhibitor
CCC(C)NCCOCCOc1ccc(Cl)cc1Br (configuration not stated) | -11.2 | u | -10.1% | -5.1 | u | 35.5µM*
COc1cccc(-n2c(SCC(=O)N3CCOCC3)nnc2-c2c[nH]c3ccccc23)c1 | -19.9 | x | 7.5% | -6.9 | x | 11.5%
COC(=O)c1ccc(Oc2cc(C)nc(-n3nc(C)cc3C)n2)cc1 | -10.1 | -28.8% | -25.6% | -0.7 | u | u
C/C(=N\NC(=O)c1ccccc1O)c1ccc(NC(=O)Cc2ccccc2)cc1 | 41.4* | -1.4% | 2.0% | 28.9* | -20.8% | 20.3%
CCOc1nc(NCCc2ccc(OC)c(OC)c2)nc(N2CCN(c3ccc(OC)cc3)CC2)n1 | -8.9 | u | -11.3% | -4.0 | 8.4% | 1.8%
O=C(Nc1ccc2c(c1)OCO2)c1cccs1 | 197.4* | u | 33.7% | 60.6* | u | 11.0%
O=C(c1ccncc1)N1CCC2(CC1)CN(Cc1cc(C(F)(F)F)cc(C(F)(F)F)c1)C2 | x | x | -9.4% | x | x | x
CCCCOc1ccc(-c2cc3c(=O)n(CC(=O)Nc4ccc(Cl)cc4Cl)ccn3n2)cc1 | x | -4.8%[46.1 µM] | -6.3% | x | 1.3%[46.1 µM] | x
CNC(=O)c1ccc(-c2ccccc2)s1 | 69.2* | u | 34.4% | 34.1* | u | u
NCc1csc(NC(=O)Nc2cccc(Cl)c2)n1 | x | x | 13.8% | x | x | x
COc1ccc(C(=O)c2ccccc2)cc1 | 44.8 | -20.8% | 22.3% | 30.6* | u | 10.2%
CCOc1ccc(C(=O)NC2=NCCS2)cc1 | 82.9* | x | x | 27.5* | x | x
Cc1nc(N2CCOCC2)c2c(C(=O)N3CCN(c4ccccc4)CC3)c(C)oc2n1 | x | 13.8%[46.1 µM] | 4.9% | x | x | x
N#Cc1nc(-c2ccc(OCc3ccccc3)cc2)oc1NCc1ccco1 | 3.9 | 5.5% | -3.5% | -4.7 | u | u
COc1cc2oc3ccc(C#Cc4ccccn4)cc3c(=O)c2cc1OC | x | x | 11.4% | x | x | u
COc1cc(/C=C2/N=C(C3CCCCC3)OC2=O)cc(OC)c1OC | 4.0 | -9.7% | -11.8% | 5.9 | 19.0% | 8.5%
Nc1nc(N)c(N=O)c(OCC2CCCCC2)n1 | 40.7*! | u | -12.0% | 21.3* | u | -10.1%
COc1ccc(C(=O)N2CCN=C2SC)cc1 | 16.2 | 25.9% | 28.4% | 17.2 | -5.4% | -7.9%
Cc1cc([N+](=O)[O-])nn1CC(=O)N1CCN(Cc2ccccc2)CC1 | 8.6 | x | -8.0% | -7.2 | x | -5.2%
O=C(NC1=NCCS1)c1ccc(Cl)c(S(=O)(=O)N2CCCCC2)c1 | -8.6 | 4.6% | -17.0% | -2.4 | -20.4% | -27.7%
Nc1ccc(C(=O)c2cccs2)cc1[N+](=O)[O-] | 70.6* | x | 19.3% | 27.7* | x | -11.2%
Oc1ccc(-c2nnc(-c3ccc(O)cc3)nn2)cc1 | 25.4 | u | u | 25.7* | u | 1.9%
O=C(Cc1csc(NC(=O)Nc2ccc(Cl)cc2)n1)NC1CCCC1 | x | -26.9% | -9.5% | x | u | 7.08µM*
CCOC(=O)c1c(NC(=O)c2ccco2)sc2c1CCCCC2 | -9.2 | 0.0% | x | -1.5 | u | u
COc1ccc(/C=N/NC(=O)c2ccco2)cc1COc1ccc(F)cc1 | 21.5 | x | -18.6% | 8.1 | x | -21.2%
O=C(Cc1ccccc1)NCCCNC(=O)Cc1ccccc1 | x | 11.5%[46.1 µM] | -18.5% | x | 21.1% | 5.2%
CC(=O)c1cccc(N2C(=NC(=O)COc3ccccc3)SC3CS(=O)(=O)CC32)c1 (configuration not stated) | -9.4 | x | 0.0% | -1.9 | x | 10.4%

Screens (PubChem)
